Growth data for eight compounds are collected here from PubChem BioAssay (NCI).

Some test systems named below: DU-145 prostate; K-562 leukemia; MALME-3M melanoma; MDA-MB-231 breast; RXF 393 renal; SF-268 CNS; SF-295 CNS; SF-539 CNS; M14 melanoma; HCT-15 colon; HT29 colon; SNB-75 CNS; PC-3 prostate; SK-MEL-5 melanoma; UACC-62 melanoma; LOX IMVI melanoma; SK-MEL-28 melanoma; UACC-257 melanoma; SNB-19 CNS; U251 CNS.
What all share (assay): NCI-60 one-dose screen, 48 h (100 = growth as untreated, 0 = no growth, -100 = all killed)
Common to all, as to conditions: 10 µM unless noted

About 83,000 compounds went through this panel and 20% of them were active in at least one assay; those are over-represented in the sample as a whole.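 48-hour exposure, single concentration, 96-well plates; percent growth endpoint where 0 means no net growth. Active: below 10.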 A number with no mark means an inactive call. The source made the active and inactive calls.

Regarding `CCCCCCCCCCCCCC1=NCCN1CCO`, the growth in the test on DU-145 prostate was 116%; in the test on K-562 leukemia it was 5.11% (active); in the test on MALME-3M melanoma, 104%; with MDA-MB-231 breast, 51.3%; in the test on RXF 393 renal, 59.5%; with SF-268 CNS, 152%. In addition, the growth with SF-295 CNS is 136%; in the test on SF-539 CNS, -70% (active); in the test with M14 melanoma it was 2.59% (active); in the test with HCT-15 colon it was 47.2%; with HT29 colon, 10.1%; in the test on SNB-75 CNS, 150%. Besides, the growth with PC-3 prostate was 31.6%; in the test on SK-MEL-5 melanoma it was 81.8%; in the test on UACC-62 melanoma, 93.5%; in the test with LOX IMVI melanoma, -52.8% (active); in the test on SK-MEL-28 melanoma, 115%.
In the case of `CCOC(=O)/C=C/c1ccc(C(=O)OCC)[nH]1`, the growth is 73.4% in the test with DU-145 prostate; 19.4% in the test on K-562 leukemia; 73.1% in the test on MALME-3M melanoma; 58.8% in the test on MDA-MB-231 breast; 87.3% with RXF 393 renal; 69.2% in the test with SF-268 CNS. Moreover, the growth in the test on SF-295 CNS was 63%; in the test with UACC-257 melanoma it was 68.1%; in the test with M14 melanoma, 47.6%; in the test on HCT-15 colon, 24.3%; with HT29 colon, 15%; in the test on SNB-75 CNS it was 70.1%. Also, the growth in the test with SNB-19 CNS was 87.7%; in the test on U251 CNS, 39.9%; with PC-3 prostate, 83.5%; in the test on SK-MEL-5 melanoma, 8.89% (active); in the test with UACC-62 melanoma it was 51%; in the test on LOX IMVI melanoma, 52.7%. Besides, in the test with SK-MEL-28 melanoma, the growth is 83.8%.
On to `CC1CN(Cc2ccco2)C(=S)N(c2ccccc2)C1=O` (centres undefined), for which the growth was 110% in the test with DU-145 prostate; 62.7% in the test on K-562 leukemia; 97.8% in the test on MALME-3M melanoma; 106% in the test with MDA-MB-231 breast; 111% with RXF 393 renal; 105% in the test on SF-268 CNS. The growth in the test on SF-295 CNS was 92.3%; in the test on SF-539 CNS, 90.8%; in the test with M14 melanoma, 99.6%; with HCT-15 colon, 98.2%; with HT29 colon it was 93.4%; in the test with SNB-75 CNS, 62.2%. Also, the growth in the test on U251 CNS is 93.4%; with PC-3 prostate, 86.5%; in the test on SK-MEL-5 melanoma it was 100%; with UACC-62 melanoma, 93.2%; in the test with LOX IMVI melanoma, 94.1%; with SK-MEL-28 melanoma, 102%.
For `CCN(CC)c1ccc(/C=C/C2=[N+](C)c3ccccc3C2(C)C)cc1`, the growth with DU-145 prostate was 14.3%; in the test with K-562 leukemia, 28.3%; in the test on MALME-3M melanoma it was 19%; with MDA-MB-231 breast, 7.79% (active); with RXF 393 renal, 33.7%; in the test with SF-268 CNS, 17%. Further, the growth with SF-295 CNS is -19% (active); in the test with SF-539 CNS, 14.7%; in the test on M14 melanoma it was 22.4%; with HCT-15 colon, 41.1%; in the test on HT29 colon it was 10.7%; in the test on SNB-75 CNS, 26.4%. Besides, the growth is 13.8% in the test on U251 CNS; 5.82% (active) in the test with PC-3 prostate; -71.3% (active) in the test with SK-MEL-5 melanoma; 16% in the test with UACC-62 melanoma; 13.3% in the test on LOX IMVI melanoma; 42.9% with SK-MEL-28 melanoma.
With `Nc1cccc(NC(=O)C(=O)Nc2cccc(N)c2)c1`, the growth in the test with DU-145 prostate is 107%; in the test with K-562 leukemia it was 95.3%; with MALME-3M melanoma, 141%; in the test with MDA-MB-231 breast, 104%; with RXF 393 renal it was 87.5%; in the test with SF-268 CNS, 101%. For the same compound, the growth with SF-295 CNS was 98.1%; in the test with SF-539 CNS, 111%; in the test with M14 melanoma, 87.4%; with HCT-15 colon, 94.5%; in the test on HT29 colon, 115%; with SNB-75 CNS, 94%. Also, the growth was 95.8% in the test on U251 CNS; 99.8% in the test with PC-3 prostate; 117% with SK-MEL-5 melanoma; 90.6% in the test with UACC-62 melanoma; 90% in the test with LOX IMVI melanoma; 103% in the test with SK-MEL-28 melanoma.
On to `COc1ccc(CCN2CCCn3c2nc2ccccc2c3=O)cc1`, for which the growth with DU-145 prostate was 16.4%; in the test on K-562 leukemia it was 13.1%; with MALME-3M melanoma, 59.8%; in the test with MDA-MB-231 breast it was 42.5%; in the test on RXF 393 renal, -0.0509% (active); in the test on SF-268 CNS, 56.9%. For the same compound, the growth is 20.4% in the test with SF-295 CNS; -16.3% (active) in the test on SF-539 CNS; 81.3% in the test with UACC-257 melanoma; 22.2% in the test on HCT-15 colon; 11.8% in the test on HT29 colon; 17.5% in the test with SNB-75 CNS. Moreover, the growth in the test with U251 CNS is 29%; in the test with PC-3 prostate, 42%; in the test on SK-MEL-5 melanoma, 15.5%; with UACC-62 melanoma it was 26.5%; with LOX IMVI melanoma, 15.1%; in the test on SK-MEL-28 melanoma it was 49.6%.
As to `O=C(/C=C\c1cccc([N+](=O)[O-])c1)c1ccccc1`, the growth in the test with DU-145 prostate was 59%; with K-562 leukemia, 180%; with MALME-3M melanoma, 36.6%; in the test with MDA-MB-231 breast, 104%; in the test on RXF 393 renal, 14.9%; with SF-268 CNS it was 25.8%. For the same compound, the growth is 89.9% in the test with SF-295 CNS; 85.4% with SF-539 CNS; 26.8% with M14 melanoma; 21% with HCT-15 colon; 4.18% (active) in the test on HT29 colon; 77.6% in the test with SNB-75 CNS. For the same compound, the growth with U251 CNS was 31.1%; with PC-3 prostate it was 40.7%; with SK-MEL-5 melanoma, 76.3%; in the test with UACC-62 melanoma it was 71.9%; in the test with LOX IMVI melanoma, 3.66% (active); with SK-MEL-28 melanoma it was 5.24% (active).
`Cc1cc2cc3cc(C)c(N(C)C)cc3[n+](C)c2cc1N(C)C`: the growth in the test with DU-145 prostate is 24.2%; with K-562 leukemia, 44.7%; in the test on MALME-3M melanoma, 19.9%; with MDA-MB-231 breast it was 57.1%; in the test with RXF 393 renal, 25%; in the test with SF-268 CNS, 11.7%. Moreover, the growth with SF-295 CNS is 16.6%; in the test on SF-539 CNS, 9.99% (active); in the test on M14 melanoma it was 41.2%; with HCT-15 colon it was 65.6%; with HT29 colon, 16.6%; in the test on SNB-75 CNS it was 35.4%. The growth in the test with U251 CNS was 12.3%; in the test with PC-3 prostate, 4.2% (active); in the test on SK-MEL-5 melanoma, 42.1%; with UACC-62 melanoma, 56%; in the test with LOX IMVI melanoma, 25.9%; with SK-MEL-28 melanoma, 39.6%.
